Biological target: T1, TtCas6A R129A (Thermus thermophilus HB8, R129A)
T1 chain: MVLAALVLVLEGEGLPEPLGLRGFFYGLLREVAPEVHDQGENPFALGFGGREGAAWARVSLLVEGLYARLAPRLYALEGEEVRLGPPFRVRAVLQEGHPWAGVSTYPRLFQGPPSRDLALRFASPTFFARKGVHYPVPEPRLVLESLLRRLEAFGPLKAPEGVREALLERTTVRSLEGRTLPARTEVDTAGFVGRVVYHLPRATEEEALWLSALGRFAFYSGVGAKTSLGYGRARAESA
Assay: EMSA; Kd in FIG. 24D only
Settings: chain copies: 2 inferred; label: 5'-32P (EMSA); hairpin; ssRNA
Description: FIG. 22 illustrates that TtCas6A and TtCas6B both cleave repeats R1 and R3 and retain their cleaved products. (A) Sequences and predicted secondary structures of T. thermophilus CRISPR repeats. Sites of cleavage are indicated with blue arrows. TtCas6e (TTHB192) cleaves repeat R2, while TtCas6A (TTHA0078) and TtCas6B (TTHB231) both cleave repeats R1 and R3. (B) Cleavage product binding affinities of TtCas6A and TtCas6B enzymes. Maltose binding protein (MBP)-fused TtCas6A or TtCas6B were bound to in 5′-radiolabelled, vitro transcribed R1 and R3 RNAs. Bound and unbound fractions were resolved by electrophoresis on a native polyacrylamide gel and visualized by phosphorimaging. The data for these and all subsequent binding assays were fit with standard binding isotherms (solid line). Error bars on each data point denote standard error of the mean (SEM) from three independent experiments. (C) Experiments to confirm single turnover. RNA cleavage assays were carried out at indicated protein:RNA ratios. RNA cleavage was monitored using denaturing polyacrylamide gel electrophoresis. The data from these and all subsequent endoribonuclease activity assays were fit with single exponential curves to yield first-order rate constants. (Top to bottom: FIG. 22A, SEQ ID NOs: 1, 2, 55).
To test the importance of the stem sequence for substrate RNA recognition by TtCas6A, a series of EMSAs was performed using R1 repeat-derived RNAs that carried single base pair substitutions (C-G→A-U). All mutant RNAs contained the complete 5′ segment and additional two nucleotides downstream of the cleavage site. Compared to the wild-type RNA, substitution of any of the four C-G base pairs in the stem led to about five-fold decrease in affinity (FIG. 24C). This is consistent with the observation that the lower three C-G base pairs are specifically read out by Arg129. The binding defect observed upon mutation of the closing (uppermost) base pair could be due to loss of stability of the stem-loop structure, which is determined by the closing base-pair (Serra et al, 1993). To further investigate the protein determinants of RNA binding, we tested the TtCas6A mutants H37A and R129A and performed binding assays using substrates R1 and R3 (FIG. 24D).

Q: For GUUGCAAGGGAUUGAGCCCCGUAAGGGGAUUGCGAC, which binding signal is on record?
A: ~260 fold lower affinity than WT

Q: GUUGCAAACCUCGUUAGCCUCGUAGAGGAUUGAAAC was tested. Which binding signal did it give?
A: ~290 fold lower affinity than WT
